PubChem BioAssay AID1159580 (chemical genetic matrix, 2015)
In all, about 5,500 compounds went through this assay and about 2,000 (36%) were called active. About 18% were inconclusive and are not listed. No stated cut-off is given here; in the data, active means normalized growth mostly below about 0.91 (no sharp cut-off); inconclusive means no clear call, values can overlap the other calls; inactive means mostly above about 0.92. This is one part of the list.

Experiment: chemical genetic growth profiling, strain panel (AID 1159580);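 further: tested at 20 µM; growth read once vehicle control cultures reached saturation at 30 °C; 1 = growth at the plate median or of vehicle wells; lower values mean less growth of the strain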
Conditions: S. cerevisiae deletion strains, growth OD

Measured: normalized growth

C(=C\c1ccccc1)/CN1CCN(C(c2ccccc2)c2ccccc2)CC1
inactive: locus YAL040C, strain CLN3, hits give low values 0.995 | locus YCL061C, strain MRC1 (second series), hits give low values 0.992 | locus YMR307W, strain GAS1, hits give low values 0.998 | locus YNL153C, strain GIM3, hits give low values 0.851 | locus YNL197C, strain WHI3, hits give low values 1.11 | locus YNL224C, strain SQS1, hits give low values 1.02 | locus YOR083W, strain WHI5 (second series), hits give low values 0.99 | locus YPL055C, strain LGE1, hits give low values 1
active: locus YER002W, strain NOP16, hits give low values 1.09 [resistant]
